Tests used:
Conditions in all cases: concentration: 1 μM, replicates: in singlicate; n = 1
BMX = system: BMX
BRAF = system: BRAF
BRK = system: T1, BRK
T1 construct: gene PTK6

BRSK1 = system: BRSK1
BRSK2 = system: BRSK2
BTK = system: BTK
BUB1 = system: BUB1
CAMK1B = system: CAMK1B
CAMK1D = system: CAMK1D
CAMK1G = system: CAMK1G
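Further: KINOMEscan kinase panel screen.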

Structure (SMILES) | %Inh (BMX) [%] | %Inh (BRAF) [%] | %Inh (BRK) [%] | %Inh (BRSK1) [%] | %Inh (BRSK2) [%] | %Inh (BTK) [%] | %Inh (BUB1) [%] | %Inh (CAMK1B) [%] | %Inh (CAMK1D) [%] | %Inh (CAMK1G) [%]
CCNc1nccc(-c2c(-c3ccc(F)cc3)ncn2C2CCN(C)CC2)n1 | 6 | 0 | 0 | 0 | 0 | 0 | 63 | 0 | 17 | 5
COc1cccc(C2=C(Nc3cccc(O)c3)C(=O)NC2=O)c1 [SB-390771] | 4 | 0 | 33 | 7 | 7 | 0 | 42 | 29 | 13 | 0
c1ccc(Oc2ccc(Nc3ccnc4cc(-c5ccc(CN6CCCCC6)o5)ccc34)cc2)nc1 [GW567143] | 6 | 2 | 96.5 | 6 | 0 | 0 | 18 | 0 | 19 | 0
Cc1cccc(Nc2nc(N[C@H]3CCCC[C@H]3N)ncc2C(N)=O)c1.Cl [GSK986310] | 13 | 0 | 20 | 16 | 13 | 0 | 89 | 91.4 | 61 | 23
Cn1cc(-c2ccc3c(c2)CCN3C(=O)Cc2cc(F)cc(C(F)(F)F)c2)c2c(N)ncnc21 [GSK2635225] | 15 | 0 | 44 | 0 | 5 | 0 | 11 | 41 | 11 | 0
COc1cccc2c(-c3ccncc3)c(-c3ccc(F)cc3)nn12 [GW468513] | 11 | 38 | 1 | 3 | 0 | 0 | 90 | 0 | 0 | 1
CC(C)NCC(Cc1ccccc1)NC(=O)c1cc(Br)c(-c2ccnc3[nH]ccc23)s1.Cl.Cl (stereo not drawn) [GSK1383281] | 5 | 0 | 0 | 0 | 0 | 0 | 43 | 29 | 27 | 0
COC(=O)Nc1nc2cc(Oc3ccc(NC(=O)Nc4cccc(SC)c4)cc3)ccc2[nH]1.Cl [GW697999] | 0 | 83 | 15 | 3 | 10 | 2 | 44 | 0 | 7 | 0
O=C(O)C(F)(F)F.O=c1[nH]ccc2nc(N[C@@H]3CCNC3)nc(Nc3ccc4c(c3)S(=O)(=O)CC4)c12 [GSK2181306] | 24 | 0 | 18 | 52 | 46 | 29 | 90.5 | 98.7 | 98.6 | 82

— paper PMC5540273 (PLoS ONE, 2017)
